High-throughput results from PubChem BioAssay.
The full list was thinned out, with hits kept by preference.
TTR transcr act – increases transthyretin transcription. activation, % at 16.7 µM. 92,000 compounds, 1.3% hits. AID 1117267. SH-SY5Y TTR promoter Gaussia luciferase, luminescence; 100% = recombinant luciferase protein wells;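 active = activation above the mean of all tested compounds plus 3 SD, cut at about 9.5% in these data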;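 note: cells exposed to compounds for one day before reading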
TTR inh HuH7 – decreases TTR transcription in HuH7 cells in activator counter-screen; 1,100 compounds, 4% hits; shares compounds with TTR transcr act; HuH7 TTR promoter-Gaussia luciferase reporter, luminescence; inhibition, % at 16.7 µM;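 active = average inhibition above the solvent-only control wells' mean plus 3 SD, cut at about 15% in these data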;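 note: inhibitors lower well luminescence so higher value means more inhibition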
TTR act confirm – human TTR transcription activation, confirmation | shares compounds with TTR transcr act | SHSY5Y TTR promoter Gaussia luciferase, luminescence; 100% = purified Lucia enzyme wells, no cells | activation, % at 16.7 µM | 1,100 tested, under 10 active;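 active = mean activation above a set limit taken from the earlier primary screen, cut at about 11% in these data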
Each line names hits and unclear results; the compound was inactive in the other large screens (follow-up assays come after a bar, where shown).

COc1ccc(CNCc2cccc(C)c2)cc1	none
CCS(=O)(=O)C(=C1Nc2ccccc2N1)S(=O)(=O)CC	TTR transcr act 21 | TTR inh HuH7 inactive | TTR act confirm inactive
C[C@H]1CN([C@@H](C)CO)S(=O)(=O)c2ccc(Br)cc2O[C@H]1CN(C)Cc1ccccc1	none
CCCNC(=O)Nc1ccc2c(c1)C(=O)N(C)[C@H]1CC[C@@H](CC(=O)OC)O[C@H]1CO2	none
C=CCn1c(SCC(=O)NC2CCCC2)nc2c([nH]c3ccccc32)c1=O	none
COc1ccc(CCNC(=O)C(F)(F)F)cc1S(N)(=O)=O	none
CCOC(=O)c1cc2cc(F)ccc2nc1C	TTR transcr act 23 | TTR inh HuH7 inactive | TTR act confirm inactive
Cc1ccc(Sc2nnc(-c3ccccc3)cc2C#N)cc1	none
COc1ccc(/C=N/N2CCN(C)CC2)c(OC)c1OC	none
O=C(NNc1nc(N2CCOCC2)nc(N2CCOCC2)n1)c1ccccc1	TTR transcr act 23 | TTR inh HuH7 inactive | TTR act confirm inactive
COc1cc(/C=C/C(=O)O)cc(S(=O)(=O)NNC(=O)c2cc(C)oc2C)c1OC	none
O=c1[nH]nc(Cc2ccc(Cl)cc2Cl)c2ccccc12	none
Cn1c(=O)c2c(ncn2CC(=O)N2CCN(S(=O)(=O)c3ccc(F)cc3)CC2)n(C)c1=O	none
COc1ccc(C2c3c(ccc4ccccc34)Oc3ncn4nc(-c5ccco5)nc4c32)cc1 (configuration not stated)	none
COc1cc(/C=C/C(=O)OCC(=O)N(C)Cc2ccccc2)ccc1O	none
CN(N=Nc1cccc([N+](=O)[O-])c1)c1cccc([N+](=O)[O-])c1	TTR transcr act 20 | TTR inh HuH7 inactive | TTR act confirm inactive
COc1ccc(-n2cc(CNCCCN3CCCC3=O)c(-c3ccccc3Cl)n2)cc1	none
O=C(Nc1ccc(N2CCN(C(=O)c3ccc(Cl)cc3)CC2)cc1)c1ccc2c(c1)OCCO2	none
COc1ccc(-c2noc(-c3cccs3)n2)cc1OC	TTR transcr act 22 | TTR inh HuH7 35 | TTR act confirm inactive
O=C(NCc1ccccc1)OC1CC2CC1[C@H]1CCCCN1C2 (some centres not stated)	none
CC(=O)c1c(O)cc(C(C)C)n(-c2ccccc2)c1=O	none
COC(=O)[C@]12C[C@H](CC(=O)NCCCCc3ccccc3)C(=O)N(Cc3cccc4ccccc34)C1=C[C@H](C(C)(C)C)O[C@@H]2C	none
Cc1cc2c(s1)c1cnn(Cc3cc(F)c(F)cc3F)c(=O)c1n2C	none
Cc1ccc(NC(=O)OC2CC3CC2[C@H]2CCCCN2C3)cc1 (some centres not stated)	none
CCCCC[C@H]1CN(Cc2ccccc2)C(=O)[C@@H]1CC(=O)NCc1ccccc1	none
C[C@H](NC(=O)[C@@H]1CCCN1C(=O)[C@@H]1CCCN1C(=O)c1cccs1)c1ccccc1	none
COCc1cc(C)nc2sc(C(=O)Nc3ccccc3C)c(N)c12	none
Cc1cccc(OCC(=O)OCC(=O)c2c(N)n(C)c(=O)n(C)c2=O)c1	TTR transcr act 11 | TTR inh HuH7 inactive | TTR act confirm inactive
Cc1ccc(OC(=O)N(C)C[C@H]2OCc3cn(nn3)CCCC(=O)N([C@H](C)CO)C[C@@H]2C)cc1	none
C#CCOCCOCCOCCNc1nc(N2CCN(C(=O)[C@H]([C@@H](C)O)n3cc(CCCCN)nn3)CC2)nc(N2CCN(C(=O)[C@H]([C@@H](C)CC)n3cc(CCCN=C(N)N)nn3)CC2)n1	none
Cc1ccc(-c2cc(C#N)c3n(c2=O)CCC3)cc1	none
CN(Nc1cccc(Cl)c1)c1cccc(Cl)c1	TTR transcr act 11 | TTR inh HuH7 inactive | TTR act confirm inactive
COCCCNC(=O)C[C@H]1C[C@@]2(C(=O)OC)C(=C[C@H](C3CCCC3)O[C@@H]2C)N(Cc2ccc(Cl)cc2Cl)C1=O	none
Nc1ccccc1C(=O)N1O[C@@H]2C=C[C@H]1C2	none
CCOc1cc(C(=O)NCCc2ccc(S(N)(=O)=O)cc2)cc(OCC)c1OCC	TTR transcr act 19 | TTR inh HuH7 inactive | TTR act confirm inactive
O=C(NC(CC1CCCCC1)C(=O)O)c1ccccc1 (configuration not stated)	TTR transcr act 15 | TTR inh HuH7 inactive | TTR act confirm inactive
Cc1c(C(=O)N(Cc2ccc(N(C)C)cc2)C2CCS(=O)(=O)C2)oc2ccccc12 (configuration not stated)	none
CCCCNC(=O)CCCCCNS(=O)(=O)c1ccc(Br)cc1	none
Cc1cccc(OCC(=O)OCC(=O)c2c(N)n(C)c(=O)n(C)c2=O)c1C	none
Cc1ccc(F)cc1CNC(=O)C1CCC(=O)N(CCc2ccccc2)C1 (configuration not stated)	none
CC(C)(C)c1ccc(C(=O)Nc2ccc(C(=O)N3CCOCC3)cc2)cc1	none
COc1ccc(CN(C)C(=O)c2cc(S(=O)(=O)Nc3ccccc3F)ccc2C)c(OC)c1	none
Cc1ccccc1OCCCSc1nc2ccccc2[nH]1	TTR transcr act 31 | TTR inh HuH7 inactive | TTR act confirm inactive
O=C(CNC(=O)c1ccccc1)NCC(c1ccco1)N1CCCC1 (configuration not stated)	TTR transcr act 13 | TTR inh HuH7 inactive | TTR act confirm inactive
C[C@H]1[C@H](NC(=O)c2ccc(Cl)cc2)CC[C@@]23CCCN2C(=O)CCC[C@@H]13	none
COc1ccc(CC(=O)Nc2cccc(-c3csc(C)n3)c2)cc1	none
CC(C)(O)C#Cc1ccc(C(=O)NCCc2ccc(S(N)(=O)=O)cc2)cc1	none
CCc1nc2ccc(C(=O)NCCNC(C)=O)cn2c1N(CC)CCOC	none
N#Cc1c(-c2cccc(Cl)c2)[nH]c(=S)[nH]c1=O	none
CSc1ccccc1C(=O)NCc1ccc(C)cc1	none
CC(=O)N1CCC(c2nc3ccccc3n2C(C)C(=O)NCc2ccccc2)CC1 (configuration not stated)	none
COC(=O)[C@]12C[C@H](CC(=O)NCc3ccc(C)o3)C(=O)N(Cc3ccc(Cl)cc3Cl)C1=C[C@H](C(C)C)O[C@@H]2C1CC1	none
Cc1cc(OCC(=O)OCC(=O)N2CC(C)CC(C)C2)ccc1Cl (configuration not stated)	none
Cc1ccc(NC(=O)COC(=O)C2CC2)c(Br)c1	none
Cc1ccc(S(=O)(=O)N2C[C@H]3C(=O)C[C@@H](c4ccccc4F)N(S(=O)(=O)c4ccc(C)cc4)[C@H]3C[C@H]2c2ccccc2)cc1	none
CC(C)C[C@H](NC(=O)N1CC(=O)Nc2ccccc21)C(=O)N[C@@H](C(=O)O)c1ccccc1	none
COc1ccc(S(=O)(=O)N2CCCC(C(=O)NCCN3CCOCC3)C2)cc1C (configuration not stated)	none
Cc1ccc(S(=O)(=O)N2CCC(=O)N([C@H](COC(=O)Nc3ccccc3)Cc3ccccc3)CC2)cc1	none
N#Cc1ccc(C(=O)NCC(c2ccco2)N2CCCCC2)cc1 (configuration not stated)	none
COc1ccc(-n2cnnc2SCC(=O)NCc2cccs2)cc1	none
CCOC(=O)c1ccc(NC(=O)Nc2ccc3c4c(cccc24)C(=O)N3CC)cc1	none
C=CC[C@@H](CC(=O)NCCO)C(=O)N[C@@H](C)COC(=O)[C@@H](CC=C)Cc1ccc(F)cc1	TTR transcr act 21 | TTR inh HuH7 inactive | TTR act confirm inactive
C#CCOCCOCCOCCNc1nc(N2CCN(C(=O)Cn3cc(CCO)nn3)CC2)nc(N2CCN(C(=O)[C@H]([C@@H](C)O)n3cc(CCCCN)nn3)CC2)n1	TTR transcr act 11.2 | TTR inh HuH7 inactive | TTR act confirm inactive
COc1ccccc1NC(=O)OC1CC2CC1[C@H]1CCCCN1[C@H]2Cc1ccccc1 (some centres not stated)	none
CCCC1CCC2(CC1)CCC2OC(=S)NCCc1ccc(Cl)cc1 (configuration not stated)	none
CCN1CCN(c2nc3c(C)cccn3c(=O)c2C=C(C#N)C#N)CC1	none
COc1ccc(NC(=O)c2ccc3ccccc3c2OC)cc1	none
CCCN(N=Nc1cccc([N+](=O)[O-])c1)c1cccc([N+](=O)[O-])c1	none
O=C(c1ccc(C(F)(F)F)cc1)C1CCCN(C(=O)CCN2CCCO2)C1 (configuration not stated)	none
